Source: PubChem BioAssay
Compounds with a hit are over-represented: about 3.5% of the library has one in this group of screens.
ERa coact inh: ER-alpha (human) coactivator binding inhibition | P03372 | TR-FRET ER-alpha LBD / SRC-1 peptide, estradiol-bound | inhibition, % at 25.6 µM | hit rate 1.7% among 86,000; in the data active = inhibition above about 50%;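 also: 0% = receptor plus peptide control and 100% = peptide only without receptor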
ERb coact inh: ER-beta (human) coactivator binding inhibition; Q92731; TR-FRET ER-beta LBD / SRC1-Cy5 peptide binding; receptor agonist-loaded with 1 µM estradiol; inhibition, % at 25.6 µM; hit rate 1.3% among 86,000; AID 633;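 active = compounds whose percent inhibition of the receptor-coactivator binding signal exceeds about 50% in the single-dose screen, limit read from the data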;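 also: 0% = receptor plus peptide wells without compound and 100% = peptide-only wells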
Mac1 fbg inh: blocks human CD11b/CD18 adhesion to fibrinogen | K562 CD11b/CD18 adhesion to fibrinogen, ATPlite luminescence; Mn2+ added to activate the integrin | inhibition, % at 10 µM | hit rate 0.54% among 93,000;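 active = primary inhibition of 50% or more at 10 µM, then 40% or more on retest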
CD11b adhes enh: CD11b/CD18-fibrinogen binding enhancement. P05107+P11215. K562 CD11b/CD18 adhesion to fibrinogen, ATPlite luminescence. activation, % at 10 µM. hit rate 0.07% among 93,000. AID 1499;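 active = 10 µM primary screen giving 50% or more activity, confirmed by 40% or more on retest at that dose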
FAK blocker: blocks human focal adhesion kinase activity; Q05397; biochemical FAK kinase activity assay; inhibition, %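 (tested at 7 µM)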; hit rate 0.84% among 97,000; AID 727; in the data active = inhibition above about 19%;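 also: 0% = DMSO and 100% = reference compound high control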
Target sequence (Q05397 whole entry, looked up): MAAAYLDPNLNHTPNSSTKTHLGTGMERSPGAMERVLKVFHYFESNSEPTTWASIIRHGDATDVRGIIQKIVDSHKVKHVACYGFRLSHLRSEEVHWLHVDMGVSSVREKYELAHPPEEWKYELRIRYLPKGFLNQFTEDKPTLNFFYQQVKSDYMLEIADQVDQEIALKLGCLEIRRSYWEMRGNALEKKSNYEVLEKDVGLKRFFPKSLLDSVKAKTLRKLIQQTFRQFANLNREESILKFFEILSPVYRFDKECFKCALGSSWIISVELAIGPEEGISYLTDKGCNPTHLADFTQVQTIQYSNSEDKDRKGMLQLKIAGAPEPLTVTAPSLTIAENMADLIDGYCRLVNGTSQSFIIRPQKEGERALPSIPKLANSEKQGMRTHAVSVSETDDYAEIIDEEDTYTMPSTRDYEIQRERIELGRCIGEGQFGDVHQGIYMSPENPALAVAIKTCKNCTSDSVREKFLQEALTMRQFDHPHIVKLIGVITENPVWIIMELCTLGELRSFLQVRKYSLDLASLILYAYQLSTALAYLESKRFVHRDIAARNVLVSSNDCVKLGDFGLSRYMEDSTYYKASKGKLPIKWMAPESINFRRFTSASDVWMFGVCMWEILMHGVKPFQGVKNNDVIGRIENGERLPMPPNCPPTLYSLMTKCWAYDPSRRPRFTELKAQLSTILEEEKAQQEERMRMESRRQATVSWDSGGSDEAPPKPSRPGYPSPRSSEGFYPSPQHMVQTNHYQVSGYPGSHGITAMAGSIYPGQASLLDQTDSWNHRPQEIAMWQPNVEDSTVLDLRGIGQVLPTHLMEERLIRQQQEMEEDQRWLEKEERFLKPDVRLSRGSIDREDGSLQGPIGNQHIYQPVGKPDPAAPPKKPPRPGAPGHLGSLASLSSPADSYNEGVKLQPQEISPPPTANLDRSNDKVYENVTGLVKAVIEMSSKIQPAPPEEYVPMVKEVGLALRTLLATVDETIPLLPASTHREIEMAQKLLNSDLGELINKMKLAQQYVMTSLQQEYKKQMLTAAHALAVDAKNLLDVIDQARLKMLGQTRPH
ERa SRC1 pot: ER-alpha (human) coactivator binding potentiation; AID 639; TR-FRET ERalpha-LBD/SRC-Cy5 coactivator binding, 2 h; 100 = basal binding, no effect; P03372; coactivator binding (% of control), % at 25.6 µM; hit rate 1.3% among 86,000; in the data active = activity above about 200%;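 also: binding measured in presence of low estradiol as agonist stimulus; 0% = peptide alone without receptor and 100% = receptor with peptide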
An asterisk follows results filed as active; . = no result given; [ ] = dose if it differs, or a comment.

SMILES | ERa coact inh | ERb coact inh | Mac1 fbg inh | CD11b adhes enh | FAK blocker | ERa SRC1 pot
CC1(C)Cc2ccccc2-c2nnc(SCC(=O)N3CCc4ccccc43)n21 | 43 | 33 | 8 | 9 | -29 | 293*[fluorescence artefact?]
COC(=O)CSc1ncnc2c1cnn2Cc1ccccc1 | -12 | -5 | -5 | -1 | 0 | 131
O=C(NCCCN1CCc2ccccc2C1)C1CCN(c2nnc(-n3cccc3)s2)CC1 | 72*[fluorescence artefact?] | 33 | 5 | 24 | . | 88
Clc1ccc(-c2ccc(-c3nn4c(-c5ccco5)nnc4s3)o2)cc1 | 74* | 46 | . | . | 17 | 123
CCOc1ccccc1N1CCN(Cc2cccc(OC)c2O)CC1 | -10 | -1 | -16 | 2 | 2 | 101
Cc1ccc2cccc(S(=O)(=O)Nc3ccc4c(c3)OCO4)c2n1 | 83*[fluorescence artefact?] | 75*[fluorescence artefact?] | -1 | 3 | 5 | 25
O=C(CSc1nnnn1-c1ccccc1)CSc1nnnn1-c1ccccc1 | . | . | -10 | 0 | 0 | .
O=C(Nc1nc2ccccc2[nH]1)c1ccccc1 | -2 | -5 | 28 | -3 | 1 | 107
Nc1ccc(Cl)c(NC(=O)c2cccs2)c1 | 7 | -5 | 12 | 4 | -1 | 100
O=[N+]([O-])c1ccc(N=Nc2ccc(O)cc2O)cc1 | 44 | 44 | 94* | -9 | 0 | 49
CCCCNC(=O)c1sc(=S)n2c1[nH]c(=O)c1ccccc12 | 3 | 4 | 97* | -10 | -3 | 90
CCOC(=O)c1csc(NC(=O)c2ccc(OC)c(OC)c2)n1 | -24 | -3 | 6 | -4 | 1 | 279*[fluorescence artefact?]
O=C(/C=C1\NC2(CCCC2)Cc2ccccc21)N1CCOCC1 | -2 | 83*[fluorescence artefact?] | -38 | 3 | -3 | 98
CCc1ccccc1NC(=O)CSc1nc2c(c(-c3ccco3)c1C#N)CCCC2 | 10 | 11 | -1 | 1 | -35 | 301*[fluorescence artefact?]
COc1cc(S(=O)(=O)N2CCN(C)CC2)c(OC)cc1Cl | 0 | -11 | 1 | -3 | 0 | 98
Cc1cc(C)n(-c2nc(SCCN(C)C)c3c4c(sc3n2)CCCC4)n1 | 1 | -15 | 38 | -6 | 0 | 87
CCOC(=O)c1c(C)[nH]c(C(=O)COC(=O)c2ccc(N3CCCC3=O)cc2)c1C | 51*[fluorescence artefact?] | 34 | 5 | 15 | -2 | 218*[fluorescence artefact?]
CCc1ccccc1NC(=O)CSc1nc2n[nH]c(C)c2c(=N)n1-c1ccc(OC)cc1 | 32 | 14 | . | . | . | 105
O=C(CSc1nc2c(c(=O)n1-c1ccc(Cl)cc1)SCC2)Nc1nccs1 | 28 | 6 | -9 | -3 | . | 142
CC(C)CC(=O)n1sc(NC(=O)c2ccccc2)nc1=O | . | . | 55* | -7 | -3 | .
S=C(Nc1ccc(N2CCOCC2)cc1)Nc1ccc2nc(-c3ccco3)c(-c3ccco3)nc2c1 | 68*[fluorescence artefact?] | 89*[fluorescence artefact?] | -3 | 9 | 4 | 14
COc1ccc(CN(Cc2cc3ccc(C)cc3[nH]c2=O)Cc2nnnn2C2CCCC2)cc1 | 7 | -6 | 8 | 5 | . | 101
O=C1OCCC1S(=O)(=O)c1ccc2ccccc2c1 (stereo not given) | 4 | 4 | -5 | -5 | -7 | 99
COCCCN1C(=O)C(=O)/C(=C(/O)c2ccc(OCC(C)C)cc2C)C1c1cccnc1 (stereo not given) | -5 | 7 | -6 | 5 | 1 | 105
Cc1ccc(-n2c(SCC(=O)Nc3ccc4c(c3)OCO4)nnc2-c2cccs2)cc1 | 85*[fluorescence artefact?] | 39 | 0 | 1 | -12 | 378*[fluorescence artefact?]
SMILES | ERa coact inh | ERb coact inh | Mac1 fbg inh | CD11b adhes enh | FAK blocker | ERa SRC1 pot
COc1cc2c(cc1NC(=O)c1cc(-c3cccnc3)nc3ccc(C)cc13)oc1ccccc12 | . | . | . | . | 6 | .
Cc1sc(NC(=O)CSc2nnc3scc(-c4ccccc4)n23)c(C#N)c1C | 37 | 34 | -3 | 24 | 7 | 224*[fluorescence artefact?]
Cc1ccc2cc(CCNS(=O)(=O)c3ccc(F)cc3)c(=O)[nH]c2c1 | 3 | -3 | 8 | -1 | . | 216*
O=C(/C=C/c1ccc2c(c1)OCO2)N1CCN(c2ccc(Cl)cc2)CC1 | . | . | -27 | -1 | . | .
O=c1c2c3c(sc2nc2n1CCCCC2)CCC3 | 11 | 4 | 23 | -3 | -4 | 90
Cc1cccc(-c2cc(C(=O)NCCCn3ccnc3)c3ccccc3n2)c1 | . | . | -8 | 0 | 3 | .
CC(C)(C)C1CCc2c(sc(NC(=O)c3cc(C4CC4)on3)c2C#N)C1 (stereo not given) | -4 | -2 | 54* | -5 | -2 | 134
O=C(CSc1ccc2ccccc2c1)Nc1ccncc1 | . | . | 86* | -5 | -1 | .
Cc1ccc(NS(=O)(=O)c2ccc(NC(=O)c3ccc(-c4ccccc4)cc3)cc2)c(C)c1 | . | . | . | . | 1 | .
S=c1[nH]nc(-c2cc(-c3ccco3)[nH]n2)n1-c1ccccc1 | -6 | -14 | . | . | 13 | 59
C/C(N)=C(/C#N)C(=O)CSc1nc2ccccc2c(=O)n1-c1ccc(C)cc1 | . | . | 28 | 22 | . | .
COc1ccc(-c2n[nH]c(C)c2-c2ccc(Cl)cc2)c(O)c1OC | 11 | -7 | -11 | 14 | 7 | 102
CC1(C)Oc2ccc3ccc(=O)oc3c2-c2cn[nH]c21 | -6 | -4 | -11 | -1 | 24* | 113
COc1ccccc1NC(=O)CSc1nc2n[nH]c(C)c2c(=N)n1-c1ccccc1Cl | 24 | 27 | . | . | 21* | 188
C=C(C)COc1ccc(-c2nc(N)nc(C)c2Oc2ccccc2OC)c(O)c1 | 29 | 59*[fluorescence artefact?] | 3 | -2 | -2 | 286*[fluorescence artefact?]
O=S(=O)(Nc1ccc(-c2nc3cccnc3s2)cc1)c1ccc(Cl)s1 | 77*[fluorescence artefact?] | 11 | 92 | -10 | -79 | 87
Cc1ccc(-c2nc(NC(=O)CSc3nnc4scc(-c5ccccc5)n34)ns2)cc1 | 24 | -4 | . | . | . | 203*[fluorescence artefact?]
COc1ccc(/C=c2\sc3nc(-c4ccccc4OC)nn3c2=O)c(OC)c1 | . | . | 13 | 89 | 3 | .
O=C(Nc1sc2c(c1C(=O)NCc1ccco1)CCCC2)c1ccc2c(c1)OCO2 | 14 | 62*[fluorescence artefact?] | -52 | 19 | 0 | 136
CCc1nnc(NC(=O)C2CCN(c3nccc(C)n3)CC2)s1 | 1 | -3 | -13 | 1 | 0 | 100
COc1cccc(OCc2nc3c4cnn(-c5ccccc5)c4ncn3n2)c1 | 19 | 9 | 0 | 21 | -1 | 173
Cc1nnc(Nc2ccccc2)n(N)c1=O | . | . | -9 | -2 | 0 | .
COc1ccc([N+](=O)[O-])cc1NC(=O)Cn1ccsc1=N | . | . | -4 | -1 | . | .
O=C(NC1CCN(Cc2ccccc2)CC1)C1CCN(c2nnc(-n3cccc3)s2)CC1 | 54*[fluorescence artefact?] | 16 | 8 | -4 | . | 0
Cc1cc(C)c2[nH]c(=O)c(=O)[nH]c2c1 | 0 | -2 | . | . | -5 | 108
Cc1cccc(/C=C/C(=O)c2cc(Br)ccc(=O)c2O)c1 | . | . | 85* | -7 | -4 | .
CCOCCn1c(=NC(=O)/C=C/c2ccccc2Cl)sc2cc(NC(C)=O)ccc21 | . | . | 11 | 49 | . | .
